Screens as filed in PubChem.
FBW7 activator = activators of human E3 ligase FBW7; Q969H0; AlphaScreen FBW7–phospho-cyclin E peptide binding, activator screen; normalized activity (activation), % at 26.1 µM; 650,000 compounds, 0.13% hits; in the data active = normalized activity above about 1.9%;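 note: purified mutant Fbw7 with reduced substrate affinity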
GPR151 activ = human GPR151 activation. Q8TDV0. PathHunter beta-arrestin GPR151 cells, luminescence. activation, % at 11.2 µM. 650,000 compounds, 1% hits; in the data active = activation above about 4.9%
MITF inh = human MITF inhibition, primary screen | AlphaScreen MITF homodimerization, bead proximity signal | AID 1259374 | 650,000 compounds, 0.91% hits | inhibition, % at 2.6 µM | O75030; in the data active = inhibition above about 50%
Target sequence (O75030 whole entry, looked up): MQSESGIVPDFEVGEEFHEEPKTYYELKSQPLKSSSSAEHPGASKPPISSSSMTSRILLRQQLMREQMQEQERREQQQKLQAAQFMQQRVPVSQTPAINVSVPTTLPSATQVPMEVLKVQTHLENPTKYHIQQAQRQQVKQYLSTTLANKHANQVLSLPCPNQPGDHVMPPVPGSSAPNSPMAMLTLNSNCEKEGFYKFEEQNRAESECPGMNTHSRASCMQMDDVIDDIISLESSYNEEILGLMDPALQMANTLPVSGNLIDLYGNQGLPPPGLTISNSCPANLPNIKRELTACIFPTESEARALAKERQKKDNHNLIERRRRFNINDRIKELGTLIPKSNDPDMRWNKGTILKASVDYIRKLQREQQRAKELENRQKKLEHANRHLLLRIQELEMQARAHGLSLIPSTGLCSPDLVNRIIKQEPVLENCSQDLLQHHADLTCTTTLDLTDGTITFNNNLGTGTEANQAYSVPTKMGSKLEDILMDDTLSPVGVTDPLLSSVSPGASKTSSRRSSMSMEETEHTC
TEAD-YAP block = TEAD-YAP interaction inhibition | inhibition, % at 9.12 µM | HEK-TIYL cells, TEAD-Gal4/YAP UAS-luciferase luminescence | 640,000 compounds, 1.4% hits | AID 1259422; in the data active = inhibition above about 32%
Large screens that a line does not name were inactive. A selection: hits, their analogues and other compounds. The true share with any hit is near 3.4%.

CC(Oc1ccc(Br)cc1)C(=O)O/N=C(\N)c1ccc([N+](=O)[O-])cc1 (stereo not given)	none
CC(C)(C)C1CCc2c(sc(NC(=O)c3ccco3)c2C(=O)O)C1 (stereo not given)	TEAD-YAP block 90
O=C(c1cc2n(n1)C(C(F)(F)F)CC(c1ccc3c(c1)OCO3)N2)N1CCN(c2cccc(Cl)c2)CC1 (stereo not given)	FBW7 activator 3.7
CCN(CC)c1ccc(N=Cc2c(O)[nH]c(=S)[nH]c2=O)cc1	MITF inh 51
OCCNc1nc(-c2csc3ccccc23)nc2c1ncn2-c1ccsc1	TEAD-YAP block 44
COc1ccc(N2CCN(c3ncnc4sc(C(=O)N5CCN(c6ccccc6)CC5)c(C)c34)CC2)cc1	none
CC(=O)c1ccccc1NC(=O)c1cc(S(=O)(=O)N2CCOCC2)ccc1Cl	none
O=C(c1cc(-c2ccc(Cl)s2)nc2ccccc12)N1CCN(c2ccccc2)CC1	none
CC(Oc1ccccc1)C(=O)Nc1ccccc1Br (stereo not given)	none
N#Cc1c(NC(=O)CCc2ccccc2)sc2c1CCC2	TEAD-YAP block 39
COC(CN(C)c1ccc(-c2ccc(O)cc2)cn1)OC	TEAD-YAP block 64
OC1CCC(Nc2nccc(NCc3cccc(C(F)(F)F)c3)n2)CC1 (stereo not given)	TEAD-YAP block 48
COc1ccc(NC(=O)C2C3C=CC4(O3)C2C(=O)N(CC2CCCO2)C4C(=O)NC2CCCCC2)cc1 (stereo not given)	none
Cc1cccc(-n2cc(-c3cc4ccccc4oc3=O)[nH]c2=S)c1	TEAD-YAP block 80.7
c1cc(-n2cnc(N3CCOCC3)n2)ccc1Nc1ncc2ccc(-c3cn[nH]n3)cc2n1	TEAD-YAP block 67.9
CCN1/C(=C/c2cccc[n+]2C)C=Cc2ccc(C)cc21	TEAD-YAP block 74.6
O=C(Nc1ccc(OCc2ccccc2)cc1)c1ccc(CN2CCOCC2)cc1	TEAD-YAP block 49
O=C(c1cn2ccsc2n1)N1CCc2c([nH]c3ccccc23)C1c1ccccn1 (stereo not given)	none
O=C(/C=C(\O)c1ccccc1)C(=O)Nc1ccccc1	none
O=C(CCNS(=O)(=O)c1ccc(Br)cc1)NNC(=O)c1ccccn1	none
Cc1cc(NCc2cccc(C(F)(F)F)c2)nc(Nc2ccc(N3CCOCC3)cc2)n1	TEAD-YAP block 47
CCOC(=O)c1c(/N=c2\oc3c(OC)cccc3cc2C(=O)Nc2ccc(OC)cc2)sc2c1CCCC2	TEAD-YAP block 36
CCCCNS(=O)(=O)c1c(C)cc(C)cc1C	none
CCC(C)(C)n1nnnc1C(c1cc(OC)c(OC)c(OC)c1)N1CCC(C(N)=O)CC1 (stereo not given)	none
CCCNc1ccnc(Nc2ccncc2)n1	TEAD-YAP block 36
CCNc1nc(NCC)n2c(SCC(=O)c3ccc(OC)cc3)nnc2n1	none
O=C(O)c1cc(N2Cc3ccccc3C2)ccc1O	none
CCCn1cnc2sc(C(=O)NCCCN(CC)CC)c(C)c2c1=O	none
N#CC1=C(SCC(=O)Nc2ccccc2[N+](=O)[O-])NC(=O)CC1c1ccccc1F (stereo not given)	TEAD-YAP block 34
COc1cc2ccccc2cc1C(=O)Nc1cccc(C)n1	none
CC(C)c1ccc(N(CC(=O)Nc2ccc(Br)cc2F)S(C)(=O)=O)cc1	none
Nc1ccc(C(=O)Nc2cccc(O)c2)cc1	TEAD-YAP block 58.6
COc1ccc(/C=c2\sc3nc(-c4ccncc4)nn3c2=O)cc1OC	none
COc1ccccc1C(=O)NNc1nc2c(C)cccc2s1	TEAD-YAP block 33
Nc1cc(N)nc(SCC(=O)Nc2cccc(S(=O)(=O)N3CCCC3)c2)n1	none
C/C(=N\NC(=O)c1cc2c(s1)CCCC2)c1ccccc1O	none
CN1CCN(c2ccc(-c3nc(NCCO)c4ncn(-c5ccsc5)c4n3)cc2)CC1	TEAD-YAP block 86.9
COc1ccc(-c2nc(NCCO)c3ncn(-c4ccsc4)c3n2)cc1	TEAD-YAP block 61.5
O=C(Nc1nc(-c2ccccc2)cs1)c1ccccc1[N+](=O)[O-]	none
CCN1/C(=C2/N=C(c3ccccc3)OC2=O)C=Cc2ccccc21	none
COc1ccc(C(c2nnnn2C(C)(C)C)N2CCN(C3CCCCC3)CC2)cc1 (stereo not given)	none
OCCNc1nc(Nc2nccc3ccccc23)nc2c1ncn2-c1ccsc1	TEAD-YAP block 58
CCCCN1C(C)=CC(=C2C(=O)c3ccccc3C2=O)C=C1C	TEAD-YAP block 56
Cc1cccc(OS(=O)(=O)c2cn(C)c(=O)n(C)c2=O)c1	FBW7 activator 3.6
CC1CN(C(=O)Cn2c(C(F)(F)F)nc3ccccc32)CC(C)O1 (stereo not given)	none
COc1cc(NC(=O)c2cccc(N3CCCC3CO)n2)cc(OC)c1OC (stereo not given)	TEAD-YAP block 35
c1nc2nc3c(c(Nc4ccc5c(c4)OCCO5)n2n1)CCC3	TEAD-YAP block 39.8
O=C(COC(=O)c1ccc(I)cc1)NC1CC1	none
